± gives the standard deviation of the averaged measurements. Over roughly 25,000 sequences, “ln(normalized median fluorescence intensity)” has its median near 8.9; the highest 2% begin near 10. The sample as a whole holds a higher share of the highest values than the screen did.
The sequences below were run on PfAP2-LT AP2 domain (GST-tagged) (assay: gcPBM binding intensity (ln(normalized median fluorescence intensity)); higher = stronger DNA binding).
Method in brief: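 After 1 h on an Agilent 4 × 180k array of primer-extended double-stranded 36-bp intergenic genomic probes and negative controls, bound GST-tagged P. falciparum DNA-binding domains were detected with Alexa488 anti-GST antibody and scanned at 488 nm. The domains had been expressed in E. coli, and binding took place in 1× PBS with 1% milk, 0.2 mg/ml BSA, 0.5% salmon testes DNA and 0.03% Triton X-100. Binding intensity is the highest Masliner-normalised natural-log median intensity across replicate spots of either probe orientation.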

Sequence | gcPBM binding intensity (ln)
AAAATAACGAGTCAAACACACATATATATATATATA [CACACA_site2039] | 10.1 ± 0.2
ATACACACATATATGTGTACATATACATATATATAT [XGTACX_site6744] | 9.88 ± 0.32
AAAAAAAAAAAAAAAACACACATACACGCACGCACA [CACACA_site7569] | 9.35 ± 0.23
TGCAAGGAACAACACACACACACATAAATGTATATA [CACACA_site8149] | 10.2 ± 0.36
TTATATATATTTAAAAAAATAACATAAATAAATAAA [CACACA_negctrl_site347] | 8.29 ± 0.52
CACGCATACGGACACACACACACACCGATATATATA [CACACA_site4521] | 9.89 ± 0.33
AATACACACCTGTGGGTGCTTATAATAAGCCACAAA | 8.95 ± 0.45
TATATACACGCACATACACACAAATAAAAAAACACC [CACACA_site7578] | 9.67 ± 0.31
AAGAAAAGAAACAAAAAAAAAAAGAAATAAAAGGAA [TGCATGCA_negctrl_site171] | 8.61 ± 0.62
CACACGCACGAACACACACACACACGCACGCACATA [CACACA_site6305] | 10.4 ± 0.13
CTGAAGGAAAAAGAAAGTACTTTTTTTTTTTTGAAG [XGTACX_site5973] | 8.22 ± 0.68
TTCAACGTTTTGGAATGTACAGAAAGGTATCCATCA [XGTACX_site179] | 8.62 ± 0.42
GTACATACATAAAACACACACATATATATATATATA [CACACA_site1826] | 10.17 ± 0.071
TACATATTTTATAACTGTACTTTTTTATTATCCAAT [XGTACX_site5396] | 8.71 ± 0.47
CATATAATTATATATCGTACATATTAATATAATTAC [XGTACX_site401] | 8.68 ± 0.38
TTTTTTCAATAAATAATCGTATATTGAATAATAATA [CACACA_negctrl_site822] | 8.07 ± 0.37
GGCATACACAGACACACACACACACCCACATATATA [CACACA_site591] | 10.2 ± 0.28
TATTGCCCTGGACACACACACATATATATATATATA [CACACA_site5389] | 10.2 ± 0.064
TTAAAAAAAAGACACACACACATACACATATTTATA [CACACA_site7535] | 9.94 ± 0.35
AAGAAGCATAAATGTACACACATATTTATATATTAA [CACACA_site1332] | 9.01 ± 0.43
TTGAAAATACAAAATTGTACAAAGATTTAAATAAAA [XGTACX_site1182] | 8.7 ± 0.49
CATAAATCAGCCATAACACACATACATATATACATA [CACACA_site8025] | 9.28 ± 0.42
CAAAAAAAATAAAACACACACACAAAAAAATAAAAA [CACACA_site466] | 9.84 ± 0.31
AATTAACAAAGACACACACACACACGCACAAAAAAA [CACACA_site6388] | 10.2

Sequence | gcPBM binding intensity (ln)
AGAAAGAAAGAATACACACACACATATATATATATC [CACACA_site3744] | 9.95 ± 0.3
ATATGTTAAATTATTCGTACGTAAAAAAAAATGGAT [XGTACX_site3465] | 8.81 ± 0.37
TTAATATTATGTTAAAGTACTTTATATATATATAAT [XGTACX_site2646] | 8.57 ± 0.3
TGCAACAAAATAAACACACACACACCCCCACAAAAA [CACACA_site3388] | 10.36 ± 0.057
TATAATATAAGGATCACACACAAACAGACATATATA [CACACA_site557] | 9.49 ± 0.37
TGAAAAAAAAAATACACACACGAGTTGTTATACATA [CACACA_site7486] | 9.09 ± 0.43
TTAAAAAATCACAACACACACACACGCAAAAAAAAA [CACACA_site6793] | 10.1 ± 0.21
GCTATAAATACAGACGCACACATATACATACAGATA [CACACA_site5778] | 9.33 ± 0.42
TTAGGCAAGGCGGGGGGTACGTTTTTATATAATTAT [XGTACX_site8029] | 10.2 ± 0.14
TAAAAAATAAAAATTGCACACTAAAAAATTACGCAC [CACACA_site9129] | 8.76 ± 0.41
ATATTTTGTTATGTAGATGTTGGTAGGAATTTTGGT [CACACA_negctrl_site1104] | 8.83 ± 0.4
ATATATATATAATTATATAAAATATATCATATGTTA [XGTACX_negctrl_site47] | 8.53 ± 0.42
ACAAAATAAAGACACACACACAAACACAAAAAAATA [CACACA_site7568] | 10.1 ± 0.38
AAAAAAAAAAAAAACATACACACAAATATATACATA [CACACA_site4010] | 9.05 ± 0.45
AAAAAAAACGGACACACACACATACAAAATATATAT [CACACA_site4910] | 9.99 ± 0.28
GTTTGGTGGTGTTTTGGTACGTACGGGGGTGTATGT [XGTACX_site1211] | 9.88 ± 0.16
AAAAAAACATAAAATACACACAACCTTAAGAATGTA [CACACA_site3293] | 9.12 ± 0.38
TATTCCCCCAAACACACACACACACCCACATACCAC [CACACA_site2304] | 10.5 ± 0.13
ATATTAGTCGAATGATGTACACACATACAAAACATT [XGTACX_site8613] | 9.28 ± 0.45
TTTGTCATTTTATTATGTACTCAGCATATAGGGGGG [XGTACX_site505] | 10.3 ± 0.33
ATATTAAGGTTTATATTTTAACTTATTATTTTATTC [CACACA_negctrl_site795] | 8.7 ± 0.49
ACAACACATATTCATCGTACATGTATTAGGAAGACA [XGTACX_site1859] | 9.04 ± 0.42
AAAATACAGAAACACACACACACACCCATATATATA [CACACA_site3559] | 10.31 ± 0.014
GTTGCCATCATTTGGCGTACAGTCAAAACCAAATCT [XGTACX_site1398] | 8.56 ± 0.37

Sequence | gcPBM binding intensity (ln)
TTTTTTAAGTAATGAAATGATTTTCTTATAGAATAA [GTGCAC_negctrl_site395] | 7.96 ± 0.36
AATATGAATATCTATACACACACATATATATACACA [CACACA_site8459] | 9.45 ± 0.26
TATTAATCCTTTTGCTTGGAAACATTCAAAAGGAAG [CACACA_negctrl_site1129] | 8.18 ± 0.41
AAAAAAAAAAAACACACACACACATACCCATACATA [CACACA_site5575] | 9.98 ± 0.22
TGCCTTATTAAAAGAATTACACATATTTAATCGAAA [GTGCAC_negctrl_site153] | 8.31 ± 0.39
AAATAACAAATTTTTAAAATGTATATATATATATAT [TGCATGCA_negctrl_site219] | 9.51 ± 0.12
GGACACCTTCAAAACACACATACAAATAAATAGAAA [CACACA_site3305] | 8.97 ± 0.54
AAAGATAATATATGCACACATATAAATATATAAATA [CACACA_site3477] | 9.07 ± 0.43
GATGAATAAATCAAAGCACACATACACCCACATATA [CACACA_site7986] | 9.67 ± 0.13
AAATCTTAATAAAGTTGTACATAATTATGTTTAATA [XGTACX_site3348] | 8.55 ± 0.49
TATATATATATATTTACACACATTCATATAAATTCA [CACACA_site3532] | 9.04 ± 0.28
ATAATATAAATATGCACACAAATTATTACCCAAAAA [CACACA_site2524] | 9.03 ± 0.41
AATTTATAAATAATTAATTTGATAAATTATAAAGGG [GTGCAC_negctrl_site544] | 8.45 ± 0.45
AAAAAAAAAAAAAACACACACACACCCAAATATATA [CACACA_site1169] | 10.2 ± 0.44
CTTATATGAAGCCTCTTTATTCATAAATAAGAATAA [TGCATGCA_negctrl_site120] | 8.21 ± 0.38
AAAAAATATAAAAAAACACACAAAAAAAAAAAAAAA [CACACA_site1382] | 8.6 ± 0.59
AAAACAAACAGACACACACACATATATATATATATA [CACACA_site3655] | 10.4 ± 0.24
TAAATATAAACACAAACACACACATATATATATATA [CACACA_site7978] | 10.04 ± 0.035
ATACAGAAAAAAAACACACACACATAATATACATAC [CACACA_site1933] | 9.84 ± 0.16
TTACAAAAAAATAATTGTACATACAATTTCTGTTAT [XGTACX_site877] | 8.71 ± 0.45
AAAAAACAAAAACACACGCACACAAAAAAAAAAAAA [CACACA_site802] | 9.4 ± 0.33
AGTATACTCAAACACACACACACAAAAAAAAAAAAA [CACACA_site4398] | 9.88 ± 0.58
AAAAAAAAAAAACACACACACACATACAAAATATAT [CACACA_site1448] | 10.04 ± 0.071
AAGAACAGATAAAATCGTACGTGAAACATGAACTTG [XGTACX_site7793] | 9.03 ± 0.48

Sequence | gcPBM binding intensity (ln)
TAAATTATCTTTTTATGTACTTATTTTTATTATTTT [XGTACX_site3158] | 8.73 ± 0.55
TCAAACGGTTAAATATGTACATATATATATATATAT [XGTACX_site2339] | 9.695 ± 0.0071
TAAAAAAAAACATATACACACAAAAACGTACACATA [CACACA_site1354] | 9.31 ± 0.3
TTTCCCATAGGAAAAACACACATATATTATATATAA [CACACA_site1981] | 8.57 ± 0.4
AAAATACACGCATACACACACACACCGACACATATA [CACACA_site4523] | 10.4 ± 0.28
TAATAAATAAATGACACACACACACCCAAAAAAAAA [CACACA_site2623] | 10.1 ± 0.41
AAATGTACAGGACGCACACACATATTTATATTTATA [CACACA_site7689] | 9.53 ± 0.3
ACAATTTATATTATATGTACTTAAAAAGTTCGTAAA [XGTACX_site6421] | 8.47 ± 0.27
TTCTTATATTGTACAGTACACACCTTTATAATGTTA [CACACA_site7953] | 9.15 ± 0.49
TATATACACATATATAAACACACAAAAAAAAAAAAA [CACACA_site8626] | 8.89 ± 0.4
AATGAAATAAATAAGGGTACACATAAATATATATAT [XGTACX_site7006] | 9.04 ± 0.43
TATACACCCGGACACACACACATATATATATATATA [CACACA_site5030] | 10.36 ± 0.028
ACATTATATTTGGACTGTACTAATATATTGTTATAT [XGTACX_site5573] | 8.91 ± 0.42
ATGAGTTACATGGGAAAAATATATATATATATATAT [CACACA_negctrl_site579] | 9.8 ± 0.23
TTATATTAAACAAACACACACATATAAATATAAATA [CACACA_site7174] | 9.23 ± 0.3
TAAACAGACATATAAACACACATATAAACAGACATA [CACACA_site7214] | 9.31 ± 0.41
AAAAAAAAAAGAAACACACACATATATATATATAAT [CACACA_site5052] | 9.44 ± 0.35
ATCAAATAGAGACACACACACCTAAACATAAAAGAA [CACACA_site7321] | 9.78 ± 0.48
TTTATATAAATCAAATGTACATATTCCAAATATATA [XGTACX_site8515] | 8.45 ± 0.34
ACATTCTATACATACACACCCACACCCAAAAAAAAA [CACACA_site863] | 9.59 ± 0.042
ATTAATTATATATATACACACACATACACCCAAATA [CACACA_site9126] | 9.66 ± 0.23
TCTTTATCTTCTTATACACACATTTATTAAAAAAAA [CACACA_site445] | 8.55 ± 0.4

— the supplement of paper PMC11417369
